# Measured values published in PubChem BioAssay AID720690 (Broad Institute, 2013).
# Entries with a potency or affinity are not part of this list. The source made the active and inactive calls.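 Rule for the calls: active = every repeat run showing a signal drop whose fitted half-maximal concentration is at most twice the top tested concentration; inconclusive = repeat runs disagree, or flat partial drop, or poor fit; inactive = the rest.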
# Assay: general mammalian cell viability loss – activator set, cherry-pick, cytotoxicity control for miR-122 modulator project, dose response (AID 720690);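 note: 0% = neutral control wells and -100% = MG132 cytotoxic control wells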
# Settings: HEK293T viability, CellTiter-Glo luminescence, 48 h; series mostly up to 26 µM; activity change, negative = cytotoxicity: at the top concentration
row,SMILES,"activity change, negative = cytotoxicity"
1,Cc1cc(NS(=O)(=O)c2ccc(NC(=O)C(CC(C)C)N3C(=O)c4ccccc4C3=O)cc2)nc(C)n1 (centres undefined),2.02% (inactive)
2,COC(=O)C[C@H]1CC[C@H]2[C@H](COc3ccc(NC(=O)c4cscn4)cc3C(=O)N2C)O1,-12.2% (inactive)
3,O=C(c1ccco1)N1CCN(C2CC(=O)N(c3ccccc3)C2=O)CC1 (centres undefined),20.3% (inactive)
4,CCC(=O)N1[C@H](CN(C(C)C)S(C)(=O)=O)[C@H](c2ccccc2)[C@@H]1CO,2.4% (inactive)
5,C[C@@H]1CN([C@H](C)CO)C(=O)c2cc(NC(=O)Nc3ccc(C(F)(F)F)cc3)ccc2O[C@@H]1CN(C)CC1CCCCC1,5.66% (inactive)
6,CCN(C[C@H]1[C@H](c2ccccc2)[C@@H](CO)N1C(=O)C1CC1)C(=O)NC1CCCC1,-0.731% (inactive)
7,C[C@@H]1CN([C@H](C)CO)S(=O)(=O)c2ccc(C3=CCCC3)cc2O[C@@H]1CN(C)C(=O)c1cnccn1,6.08% (inactive)
8,CC(C)N(C[C@H]1[C@H](c2ccccc2)[C@@H](CO)N1S(C)(=O)=O)C(=O)CN(C)C,-10.7% [at 23.5 µM] (inactive)
9,CNC(=O)C[C@H]1CC[C@@H]2[C@H](COc3ccc(NC(=O)Nc4cccc(F)c4)cc3C(=O)N2C)O1,-6.54% (inactive)
10,COc1ccc(S(=O)(=O)Nc2cc(C)cc(C)n2)c2ccccc12,16.4% (inactive)
11,CC(C)C#Cc1ccc2c(c1)O[C@H](CN(C)C(=O)Nc1ccccc1)[C@H](C)CN([C@@H](C)CO)S2(=O)=O,-13% (inactive)
12,Cc1ccccc1NCN1C(=O)C2C3C=CC(C3)C2C1=O (centres undefined),3.51% (inactive)
13,CCOc1ccc(NC(=S)N(CCCN2CCCC2)Cc2cccn2Cc2ccc(Cl)cc2)cc1,-12.4% (inactive)
14,C[C@@H]1CN([C@H](C)CO)S(=O)(=O)c2ccc(C3=CCCC3)cc2O[C@@H]1CN(C)C(=O)c1ccc(F)cc1,-21.9% (inactive)
15,COCC(=O)N(C[C@H]1N[C@@H](CO)[C@@H]1c1ccc(C2=CCCC2)cc1)C(C)C,-19.8% (inactive)
16,CC(=O)Nc1ccc2c(c1)C(=O)N(C)[C@H]1CC[C@@H](CC(=O)NCc3ccc4c(c3)OCO4)O[C@@H]1CO2,-3.39% [at 23.5 µM] (inactive)
17,CCC(=O)N1[C@H](CO)[C@@H](c2ccccc2)[C@@H]1CN(C(C)C)S(C)(=O)=O,1.18% (inactive)
18,C=CCc1ccccc1OCC(O)CN1CCN(CCN2C(=O)c3cccc4cccc(c34)C2=O)CC1 (centres undefined),2.13% (inactive)
19,CN1C[C@@H]2[C@H](c3ccccc31)[C@@H](CO)N2C(=O)Nc1ccccc1,-15.9% (inactive)
20,COCC(=O)N1[C@H](CO)[C@H]2c3ccccc3N(C(=O)c3ccccc3F)C[C@H]21,-7.76% [at 23.5 µM] (inactive)

row,SMILES,"activity change, negative = cytotoxicity"
1,COc1cc(-c2nnc3sc(C4CCCCC4)nn23)cc(OC)c1OC,-26% (inactive)
2,C[C@@H]1CN([C@H](C)CO)C(=O)c2cccc(NC(=O)c3ccc(-c4nccs4)cc3)c2O[C@H]1CN(C)S(=O)(=O)c1ccc(F)cc1,-0.125% [at 23.5 µM] (inactive)
3,CNC(=O)C[C@@H]1CC[C@H]2[C@@H](COc3ccc(NC(=O)c4cccc(OC)c4)cc3C(=O)N2C)O1,9.81% [at 23.5 µM] (inactive)
4,C/C=C/c1ccc([C@H]2[C@H](CO)N[C@H]2CN(C)S(=O)(=O)c2ccccc2)cc1,-14.5% (inactive)
5,C/C=C/c1ccc([C@H]2[C@H](CO)N[C@@H]2CN(CC)C(=O)c2cccnc2)cc1,-12.1% (inactive)
6,COCC(=O)Nc1ccc2c(c1)C(=O)N(C)[C@H]1CC[C@@H](CC(=O)NCCCN(C)C)O[C@@H]1CO2,-10.5% (inactive)
7,COc1ccc(NC(=O)COC(=O)CCCc2c[nH]c3ccccc23)cc1,1.82% (inactive)
8,COCCNC(=O)C[C@@H]1CC[C@@H]2[C@H](COc3ccc(NS(=O)(=O)c4ccc(Cl)cc4)cc3C(=O)N2C)O1,-19.3% (inactive)
9,CN1C(=O)c2cc(NC(=O)c3cccc(F)c3)ccc2OC[C@H]2O[C@H](CC(=O)NC3CCC3)CC[C@@H]21,-9.72% (inactive)
10,C[C@@H]1CN([C@@H](C)CO)S(=O)(=O)c2ccc(/C=C/c3ccccc3)cc2O[C@@H]1CN(C)C(=O)NC1CCCCC1,-4.62% (inactive)
11,Cc1cc(CN(C)C(=O)c2cc(COc3ccc4ncccc4c3)on2)on1,-14% (inactive)
12,CC(C)Oc1ccc(C(CCN)C2CCCCC2)cc1 (centres undefined),-85.3% (inactive)
13,C/C=C/c1ccc([C@H]2[C@@H](CO)N[C@@H]2CN(C(=O)c2ccccc2F)C(C)C)cc1,-11.2% (inactive)
14,OC[C@H]1[C@@H](c2ccccc2)[C@H](CNCC2CCC2)N1CC1CC1,-6.36% (inactive)
15,C[C@@H]1CN([C@@H](C)CO)S(=O)(=O)c2ccc(C3=CCCCC3)cc2O[C@@H]1CN(C)C(=O)Cc1ccncc1,-7.64% (inactive)
16,CC(=O)N1[C@H](CNC(=O)C2CC2)[C@H](c2ccc(-c3cccc(F)c3)cc2)[C@@H]1CO,-11.7% (inactive)
17,C[C@@H]1CN([C@@H](C)CO)C(=O)c2cc(NC(=O)NC3CCCCC3)ccc2O[C@@H]1CN(C)C(=O)Nc1ccc2c(c1)OCO2,-8.64% (inactive)
18,C[C@H](CO)N1C[C@H](C)[C@H](CN(C)C(=O)Nc2ccc3c(c2)OCO3)Oc2ncc(-c3cccc(C(F)(F)F)c3)cc2C1=O,-28.7% (inactive)
19,COc1ccc(CNCCC(c2ccc(OC)cc2)c2ccccc2OC)cc1 (centres undefined),-48.3% (inactive)
